PubChem BioAssay AID463173 (ICCB-Longwood Screening Facility, Harvard Medical School, 2010)
The whole screen tested about 52,000 compounds, of which about 4,300 (8.3%) were called active. For the sample, actives were picked, then their nearest neighbours and some compounds at random. A number with no mark means an inactive call. Cut-off read from the data, not from the text of the source: active = survival mostly below about 52% (no sharp cut-off); inactive = mostly above about 56%.

What follows are molecules tested on DeltatarO mutant (assay: growth inhibition of S. aureus wild type versus tarO mutant, primary screen, teichoic acid synthesis inhibitors, RN4220, OD600 (AID 463173)). Settings: OD600, 18 h, active compounds read low, screened at 18.75 µg/mL (by protocol).
With `N#C/C(=C/c1ccc(Cl)cc1)c1nc(-c2ccc(Br)cc2)cs1` the survival was 65%.
`CCc1ccc(OCC(=O)Nc2cc3oc4ccccc4c3cc2OC)c(Br)c1` showed a survival of 123%.
`Cc1ccc(Sc2c(C)nn(-c3ccccc3)c2OC(=O)CC(C)C)cc1` was tested, and the survival was 21% (active).
For `CC(=O)c1c(C)oc2c(Cl)cc(NS(=O)(=O)c3cc(C)c(C)cc3C)cc12`, the survival was 157%.
`CCCSc1nnc(NC(=O)Cc2coc3cc(C)ccc23)s1` was tested, and the survival was 85%.
With `O=C(COc1ccccc1-c1nc(-c2ccccc2)no1)Nc1ccc([N+](=O)[O-])cc1` the survival was 44% (active).
In the case of `CCN(C(=O)c1oc2ccc(S(=O)(=O)N3CCCCCC3)cc2c1C)c1ccccc1`, the survival is reported as 124%.
For `Cc1ccc(-c2cn3c(n2)sc2cc(C(=O)N4CCCCC4)ccc23)cc1`, the survival was 79%.
With `O=C(Nc1cc(C(F)(F)F)ccc1Cl)c1cnn(-c2ccccc2)c1-n1cccc1` the survival was 0% (active).
In the case of `Cc1ccc(Cn2c(=O)n(CCCCC(=O)NCc3ccccc3Cl)c(=O)c3ccccc32)cc1`, the survival is reported as 102%.
With `Cc1ccc2c(c1)N(C(=O)N1CCC(C(=O)NCc3ccccc3C)CC1)CC(C)O2` (centres undefined) the survival was 74%.
For `CCOC(=O)C1CCCN(S(=O)(=O)c2ccc3c(c2)CCCN3C(C)=O)C1` (centres undefined), the survival was 80%.
For `COc1ccccc1-c1nc2c3c(-c4ccccc4)c(-c4ccccc4)oc3ncn2n1`, the survival was 70%.
With `COc1ccc(N(CC(=O)N2CCN(c3ccc(F)cc3)CC2)S(=O)(=O)c2c(C)n[nH]c2C)cc1` the survival was 70%.
With `COc1ccccc1C(=O)n1nc(-c2ccccc2)nc1NCc1ccc(Cl)cc1` the survival was 56%.
Molecule `CCC(C(=O)N(C)Cc1ccccc1)n1nc(C)c2sc3ccccc3c2c1=O` (centres undefined) has a survival of 66%.
`Cc1ccccc1NC(=O)c1c(NC(=O)c2ccncc2)sc2c1CCC(C(C)(C)C)C2` (centres undefined) was tested, and the survival was 110%.
Molecule `CCOC(=O)COc1nc(C)c(Br)c(OC)n1` has a survival of 81%.
With `Cc1nc2nc(SCC(=O)NCCc3ccc(Cl)cc3)nn2c(C)c1Cc1ccccc1Cl` the survival was 99%.
For `COc1cccc(N2CCN(C(=O)c3cc4c(=O)n(Cc5cccnc5)ccc4nc3C)CC2)c1`, the survival was 102%.
For `CCC(C)NC(=O)c1cn(CC)c2ccc(S(=O)(=O)N3CCc4ccccc4C3)cc2c1=O` (centres undefined), the survival was 35% (active).
With `COc1ccc(-c2noc(CSc3nnc(-c4ccncc4)n3-c3ccc(C)cc3)n2)cc1` the survival was 55%.
With `CCn1c(SC)nnc1C1CCCN1CC(=O)N1CCN(Cc2ccc3c(c2)OCO3)CC1` (centres undefined) the survival was 79%.
`COc1ccc(C)cc1NC(=O)N(Cc1ccc(C)o1)C1CCN(C(C)=O)CC1` was tested, and the survival was 8% (active).
Molecule `Cc1cc2oc(C(=O)Nc3c(C)n(C)n(-c4ccccc4)c3=O)cc(=O)c2cc1C` has a survival of 78%.
`COc1cc(OC)cc(C(=O)Nc2ccc(-c3nc4ccccc4s3)c(C)c2)c1` gave a survival of 117%.
For `COc1ccc(CNC(=O)c2cc(-c3ccc(C)cc3)nc3n[nH]c(-c4ccc(Br)cc4)c23)cc1`, the survival was 74%.
In the case of `CCc1ccc(NCc2cc3cc4c(cc3n(CC(=O)Nc3ccc(C)cc3)c2=O)OCO4)cc1`, the survival is reported as 89%.
With `COc1cccc(CNC(=O)CN(C)S(=O)(=O)c2ccc3[nH]c4c(c3c2)CCCC4)c1` the survival was 75%.
`COC(=O)c1cc(C)nc2c1c(=O)nc(SCc1cccc(C)c1)n2C1CC1` was tested, and the survival was 78%.
`CC(C)CCNC(=O)c1ccc2c(c1)N(C)C(=O)c1ccccc1S2` was tested, and the survival was -5% (active).
For `Cc1ccc(-c2ccc(=O)n(CC(=O)NCCc3ccc(Cl)cc3)n2)cc1`, the survival was 69%.
Work on `CCCCOc1ccc(CN2C(=O)C(=O)c3cc(Br)cc(C)c32)cc1OC` yielded a survival of 49%.
For `O=C(CN1c2ccc(Br)cc2-c2ccccc2S1(=O)=O)N1CCCCC1`, the survival was 91%.
Molecule `Cc1cc(C)c2c(=O)cc(C(=O)Nc3ccccc3Cl)oc2c1` has a survival of 62%.
`Cc1nc2c(C(=O)NCCc3ccc(Cl)cc3)cnn2c(C)c1Cc1c(F)cccc1Cl` showed a survival of 75%.
For `Cc1nc2nncn2c(N2CCN(c3ccccc3)CC2)c1C`, the survival was 83%.
For `CCC(=O)Nc1sc2c(c1C(=O)Nc1ccc(Br)cc1)CCCCC2`, the survival was 135%.
`CC(=O)Nc1cc(-c2nc3ccccc3s2)ccc1C` gave a survival of 83%.
`CCCCCC(=O)N(c1ccc(OCC)cc1)S(=O)(=O)c1ccc2c(c1)n(C)c(=O)n2C` gave a survival of 111%.
`CCC(CC)c1nnc(NC(=O)CS(=O)(=O)Cc2ccccc2)s1` showed a survival of 70%.
`CN1C(=O)CC(=O)N(C)c2cc(S(=O)(=O)N(C)Cc3ccccc3)ccc21` was tested, and the survival was 3% (active).
With `Cc1ccc(-c2noc(CNC(=O)c3ccccc3)n2)cc1` the survival was 63%.
`CC1(C)N([O-])C2=C(CCCC2)[N+]1=O` showed a survival of 83%.
For `O=[N+]([O-])c1cc(-c2nc(-c3ccccc3)no2)ccc1NCCc1ccccc1`, the survival was 58%.
`Cc1c(NC(=O)Cc2ccc(Cl)cc2)cccc1-c1nc2cccnc2s1` showed a survival of 114%.
For `Cc1cc2ncn(CCCCOc3ccccc3)c2cc1C`, the survival was -4% (active).
`CCOc1ccc(OCC)c(NC(=O)C(NS(=O)(=O)c2cccs2)c2ccccc2)c1` (centres undefined) gave a survival of 66%.
`O=C(COc1ccc(S(=O)(=O)NC2CCCCC2)cc1Cl)NCc1ccccn1` was tested, and the survival was 104%.
For `O=C(Nc1cccc(-c2nc3cc(Cl)ccc3o2)c1)c1cc([N+](=O)[O-])ccc1N1CCOCC1`, the survival was 40% (active).
Work on `CCOC(=O)c1c(N)sc2c1CN(C(=O)OC)N(C(=O)OC)C2` yielded a survival of 112%.
Molecule `COc1ccc(C(=O)N2CC(C)CC(C)C2)cc1` (centres undefined) has a survival of 98%.
In the case of `CCOc1ccc(-n2c(SCC(=O)N3CCCC3)nc3c([nH]c4ccccc43)c2=O)cc1`, the survival is reported as 98%.
In the case of `CCc1ccc(CNC(=O)CSc2cc(=O)n(C)c3ccc(Cl)cc23)cc1`, the survival is reported as 31% (active).
In the case of `CCOC(=O)c1c(SCC(=O)Nc2nc3ccc(C)cc3s2)nc(=O)[nH]c1C`, the survival is reported as 70%.
For `O=S(=O)(Nc1ccc(F)cc1F)c1ccc(-n2cccn2)cc1`, the survival was 70%.
`CC1CCCCC1NC(=O)CN1CCC(NC(=O)c2cccc(F)c2)CC1` (centres undefined) was tested, and the survival was 85%.
`CCCC(=O)Nc1nnc(CCC)s1` showed a survival of 80%.
Molecule `CCCC(=O)N1CCCC(c2nc3c(nnn3Cc3ccccc3)c(=O)[nH]2)C1` (centres undefined) has a survival of 102%.
`CCCn1c(=O)sc2cc(NC(=O)c3ccccc3OCC)ccc21` showed a survival of 93%.
With `CN(C)S(=O)(=O)c1ccc(NC(=O)CNCc2ccco2)cc1` the survival was 97%.
For `CC(C)CC(=O)Nc1nnc(S(=O)(=O)N2CCCCCC2)s1`, the survival was 109%.
`Cc1ccc(NC(=O)Cn2c(=O)n(Cc3ccc4c(c3)OCO4)c(=O)c3ccc(C(=O)NC4CCCCC4)cc32)c(C)c1` was tested, and the survival was 100%.
With `Cc1ccc(CNC(=O)CN(c2cccc(C)c2C)S(=O)(=O)c2ccccc2)cc1` the survival was 73%.
`CCOC(=O)C1CCN(C(=O)Cn2c(=O)oc3cc(S(=O)(=O)N4CCC(C)CC4)ccc32)CC1` was tested, and the survival was 133%.
`Cc1ccc2c(=O)cc(C(=O)Nc3sc4c(c3C(=O)NCC3CCCO3)CCC4)oc2c1` (centres undefined) showed a survival of 71%.
`Clc1cccc(-c2noc3ncnc(NC4CCCCC4)c23)c1` showed a survival of 68%.
With `COC(=O)c1c(N)n(-c2cc(Cl)cc(Cl)c2)c2nc3ccccc3nc12` the survival was 44% (active).
Work on `CCC1=NN(C(=O)Cc2ccccc2)C(O)(c2ccccc2)C1` (centres undefined) yielded a survival of 77%.
`O=C(Nc1ccccc1F)NC1CCN(Cc2nnnn2Cc2ccc(F)cc2)CC1` gave a survival of 96%.
Work on `COc1cc2[nH]c(=O)n(CCCCCC(=O)N3CCN(c4ccc(Cl)cc4)CC3)c(=O)c2cc1OC` yielded a survival of 67%.
For `O=C(c1cc2c(s1)-c1ccccc1OC2)N1CCN(c2ccccc2F)CC1`, the survival was 41% (active).
`CCC(C(=O)NCCC(C)C)N(C(=O)Cn1nnc(-c2ccc(C)cc2)n1)c1cccc(O)c1` (centres undefined) was tested, and the survival was 37% (active).
For `Cc1nc2nc(SCC(=O)Nc3ccccc3Cl)nn2c(C)c1Cc1ccccc1`, the survival was 20% (active).
`CC(C)(C)OC(=O)N1CCC(c2c(C(=O)Nc3ccc4c(c3)OCCO4)cnn2-c2ccc(Cl)cc2)CC1` was tested, and the survival was 87%.
For `COc1ccccc1CNC(=O)CSc1ncc2c(n1)-c1ccccc1N(Cc1ccc(C)cc1)S2(=O)=O`, the survival was 64%.
Molecule `COC(=O)Cn1c(C(O)c2ccccc2)nc2ccccc21` (centres undefined) has a survival of 71%.
`CCOc1ccccc1N1CC(c2nc3ccccc3n2Cc2c(C)cc(C)cc2C)CC1=O` (centres undefined) showed a survival of 92%.
`CCOc1ccc(-c2cc(C(=O)N3CCN(S(=O)(=O)c4cc(Cl)ccc4OC)CC3)[nH]n2)cc1` gave a survival of 73%.
`CCOc1ccc(C(=O)Nc2ccc(S(=O)(=O)N3CCOCC3)cc2)cc1OCC` was tested, and the survival was 72%.
In the case of `O=C(Nc1ccc(F)cc1)c1oc2ccccc2c1NC(=O)C1CCCCC1`, the survival is reported as 11% (active).
For `CCc1ccc(-n2c(=O)c3c4c(sc3n(Cc3ccc(F)cc3)c2=O)CCCC4)cc1`, the survival was 42%.
For `NNc1nc2ccccc2c(=O)n1Cc1ccccc1`, the survival was 100%.
In the case of `c1ccc2c(NC3CCCC3)nc(N3CCNCC3)nc2c1`, the survival is reported as 26%.
`CCOC(=O)c1ccc(NC(=O)CSc2nc3cc4ccccc4cc3[nH]2)cc1` showed a survival of 65%.
In the case of `Cc1ccc(C)c(CN2CCCN(Cc3ccc(F)cc3)S2(=O)=O)c1`, the survival is reported as -5% (active).
Molecule `Cc1cc(C)cc(NC(=O)CN(c2cc(C(F)(F)F)ccc2Cl)S(=O)(=O)c2ccccc2)c1` has a survival of 79%.
`Cc1ccc(Cn2c3ccccc3c3cnn(CC(=O)N4CCCCCC4)c(=O)c32)cc1` was tested, and the survival was 19% (active).
Molecule `CSc1nc2c([nH]c3ccccc32)c(=O)n1-c1ccc(C)cc1` has a survival of 87%.
